Test results published in PubChem BioAssay (Tox21).
Records with an inconclusive call do not appear. Where a call stands in place of a potency, no number is given. Calls of active or inactive are those of the source. Calls come from the whole dose curve; as a rule, active = well fitted activation curve with a large enough effect in the repeat runs; inconclusive = weak or mixed curves; inactive = flat fitted curve, though single readings scatter.

Assay: A CellTox Green Cytotoxicity Assay to monitor cytotoxicity in HepG2 cells - 32 hour (AID 1224883); note: nearly all actives have a fitted effect of over 50% in size
Conditions: CellTox Green fluorescence; series mostly up to 76.8 µM
How it was run: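 HepG2, 600 cells/well premixed w/ CellTox Green; 5 h settle, 37 C/5% CO2; pintool cpd add (DMSO); 37 C, 40 h; fluorescence read at 0, 8, 16, 24, 32, 40 h.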
Potency is the fitted concentration of half-maximal effect.

Row | SMILES | Potency
1 | Nc1ccccc1O | inactive
2 | [O-][n+]1ccccc1SSc1cccc[n+]1[O-] | 0.585 µM (active)
3 | CCCCCCCCS(=O)C(C)Cc1ccc2c(c1)OCO2 (stereo not drawn) | inactive
4 | NNc1nc(-c2ccccc2)cs1 | inactive
5 | CCCCC(CC)CN=C(N)NC(N)=NCCCCCCN=C(N)NC(N)=NCC(CC)CCCC (stereo not drawn) | 8.49 µM (active)
6 | CCCCCCCCCCCC[N+](C)(C)CCCCCCCCCCCC | 7.76 µM (active)
7 | CC1=NC(C)OC1C (stereo not drawn) | inactive
8 | C/C=C(\C)C(=O)OCc1ccccc1 | inactive
9 | COCCCC/C(=N\OCCN)c1ccc(C(F)(F)F)cc1 | 26.8 µM (active)
10 | CCCCCCCCNC(C)C(O)c1ccc(SC(C)C)cc1 (stereo not drawn) | 16.9 µM (active)
11 | [Cl][Bi]([Cl])([c]1ccccc1)([c]1ccccc1)[c]1ccccc1 | 6.13 µM (active)
12 | OCCN1CCN(CC/C=C2/c3ccccc3Sc3ccc(C(F)(F)F)cc32)CC1 | 15.1 µM (active)
13 | O=c1cccccc1O | inactive
14 | CC(C)c1ccc2c(c1)CC[C@H]1[C@](C)(CN)CCC[C@]21C | 12.3 µM (active)
15 | CCCCCOc1ccccc1/C(=C\SC)n1ccnc1 | inactive
16 | CCCC1O[C@@H]2C[C@H]3[C@@H]4CCC5=CC(=O)C=C[C@]5(C)[C@H]4[C@@H](O)C[C@]3(C)[C@]2(C(=O)CO)O1 (stereo partly drawn) | inactive
17 | O=C(Nc1cccc([N+](=O)[O-])c1)c1cc2ccccc2cc1O | inactive
18 | Cc1cc(O)c2ccccc2c1O | 13.4 µM (active)
